# Reference: PubChem BioAssay (Tox21)
# Inconclusive results are not listed. Entries that show only a call come without a potency. The source made the active and inactive calls. Calls follow the shape of the dose curve; as a rule, active = well fitted curve in the direction sought with a large enough effect in the repeat runs; inconclusive = weak or mixed curves; inactive = no such curve, though single readings can be large; an effect the other way counts as inactive or inconclusive.
# Key:
# [1] = qHTS assay to identify small molecule antagonists of the retinoic acid receptor (RAR) signaling pathway (AID 1159552; also: nearly all actives have a fitted effect of over 50% in size)
# Procedure, shortened: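 Luminescence from a RARE luciferase reporter in C3RL4 cells served as read-out. Cells received compounds together with 1 uM final retinol and incubated 6 hr at 37 C before detection reagent was added for 30 min at room temperature.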
# [2] = qHTS assay to identify small molecule antagonists of the retinoid acid receptor (RAR) signaling pathway - cell viability counter screen (AID 1159551); also: nearly all actives have a fitted effect of over 35% in size
# Procedure, shortened: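 Cytotoxicity counter screen in C3RL4 cells: 6 h compound exposure with 1 uM retinol (final), viability from cellular ATP by luminescence.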
# [3] = qHTS assay to identify small molecule agonists of the retinoic acid receptor (RAR) signaling pathway (AID 1159553); also: potency is read from the fitted curve at half-maximal effect
# Procedure, shortened: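 Agonist activity was scored in C3RL4 cells bearing a retinoic acid response element luciferase construct. Cells were treated with compounds for 6 hr at 37 C, and luciferase signal was measured as luminescence.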
# [4] = qHTS assay to identify small molecule antagonists of the estrogen related receptor (ERR) signaling pathway - cell viability counter screen (AID 1224818);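 also: series mostly up to about 46 µM; viability measured after 17.5 h of compound exposure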
# Procedure, shortened: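 Cells carrying the ERR pathway reporter were seeded and incubated for 6 hours before compound addition. After a 17.5-hour exposure at 37 C, live-cell protease activity was measured by CellTiter-Fluor fluorescence following 30 minutes of incubation.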
# [5] = qHTS assay to identify small molecule antagonists of the estrogen related receptor signaling pathway with the pleiotropic PPARgamma coactivator (PGC) cell viability counter screen (AID 1224822;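 also: series mostly up to about 46 µM; viability read after 17.5 h compound exposure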)
# Procedure, shortened: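 Seed PGC/ERR cells (2,000/well); incubate 6 h at 37 C/5% CO2; pin-transfer compounds in DMSO; incubate 17.5 h at 37 C; add CellTiter-Fluor; after 30 min read fluorescence.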
SMILES,Potency [1],Potency [2],Potency [3],outcome [4],outcome [5]
CCCCCCc1ccc(N)cc1,inactive,–,–,–,–
CCCCC(CC)COCCCN (stereo not given),inactive,inactive,inactive,–,–
CCOC(=O)C1=NN(c2ccccc2)C(=O)C1,inactive,inactive,inactive,–,–
C=CC[N+]1([C@H]2C[C@H]3[C@@H]4CC[C@H]5C[C@H](OC(C)=O)[C@@H](N6CCCCC6)C[C@]5(C)[C@H]4CC[C@]3(C)[C@H]2OC(=O)CC)CCCCC1,–,inactive,inactive,–,–
CCCCc1cc2ccccc2c(OCCN(C)C)n1,–,inactive,inactive,–,–
CC(=O)c1c(C)c([N+](=O)[O-])c(C(C)(C)C)c([N+](=O)[O-])c1C,inactive,inactive,inactive,–,–
CCCCCc1ccc(N)cc1,inactive,inactive,inactive,–,–
CCC(C)N(C)C(=O)c1cc2ccccc2c(-c2ccccc2Cl)n1 (stereo not given),–,–,–,inactive,inactive
C[C@H](CCC(=O)O)[C@H]1CC[C@H]2[C@@H]3[C@H](O)C[C@@H]4C[C@H](O)CC[C@]4(C)[C@H]3CC[C@]12C,inactive,inactive,inactive,–,–
CN1CCC(OC(c2ccccc2)c2ccccc2)CC1,inactive,inactive,inactive,–,–
N#Cc1cc2ccccc2c2ccccc12,inactive,inactive,inactive,–,–
CCCC(C)C,inactive,–,inactive,–,–
C1CCC2OC2C1 (stereo not given),inactive,inactive,inactive,–,–
CNCC[C@@H](Oc1ccccc1C)c1ccccc1,–,inactive,inactive,–,–
CCOC(=O)C1=C(C)NC(C)=C(C(=O)OC)C1c1cccc([N+](=O)[O-])c1 (stereo not given),inactive,inactive,inactive,inactive,inactive
C[C@@H](C1=C(CCN(C)C)Cc2ccccc21)c1ccccn1,inactive,inactive,inactive,–,–
COC(Cc1ccccc1)OC,inactive,inactive,inactive,–,–
CC(C)(C)c1ccc(OCC2CO2)cc1 (stereo not given),inactive,–,12.4 µM (active),–,–
Cc1cc(CC(=O)O)c(C)n1-c1ccc(Cl)cc1,inactive,inactive,inactive,–,–
N=C(N=C(N)N)N1CCOCC1,inactive,inactive,inactive,–,–
CN(C)CC[C@@H](c1ccc(Br)cc1)c1ccccn1,inactive,inactive,inactive,inactive,inactive
CCCCOc1ccc(CC(=O)NO)cc1,inactive,–,29.8 µM (active),–,–
CC[C@H](C)[C@@H](C(=O)O)n1sc2ccccc2c1=O,–,inactive,inactive,–,–
CC[C@]12CCCN3CCc4c(n(c5ccccc45)C(=O)C1)[C@@H]32,–,inactive,inactive,–,–
O=C(CC(=O)c1ccccc1)c1ccccc1,–,inactive,8.27 µM (active),–,–
O=C(O)Cc1sc(-c2ccccc2)nc1-c1ccc(Cl)cc1,inactive,inactive,inactive,–,–
NCCCOCCOCCOCCCN,inactive,inactive,inactive,–,–
CCN(CC)CCOC(=O)C1(c2ccccc2)CCCC1,inactive,inactive,inactive,–,–
CN(C)C/C=C(/c1ccc(Br)cc1)c1cccnc1,–,inactive,inactive,inactive,inactive
